Laboratory results as given in ChEMBL document CHEMBL3988442, “University of Dundee, Small-Polar-MMV Screening Library” (2021).
Out of some 53,000 compounds screened, about 900 (1.7%) showed an effect of 50% or more. Many of the other results were omitted from the sample, so strong results are more common in it than they were.

The compounds below were run on Mycobacterium tuberculosis (assay: Cornell - Phenotypic assay to identify agents that inhibit growth of Mycobacterium tuberculosis). Conditions: 10 mM as filed; unlikely as a test dose.
Type: functional
Parameters: scale not given: direction of the effect not stated beside the values

Row | Compound | Percent Effect
1 | COC(=O)c1sccc1S(=O)(=O)N1CCC(Oc2cnccn2)CC1 | 11.89%
2 | Cc1nccc(CC2COCCN(c3cnccn3)C2)n1 (stereo not given) | -7.582%
3 | N#Cc1ncn(CCC(=O)Nc2ccc(Cl)cc2F)n1 | 105.4%
4 | COc1ccc(OC)c(C2CC(=O)Nc3nc(N4CCOCC4)sc32)c1 (stereo not given) | 77.37%
5 | COc1ccc(C(=O)NC2CC2)c(OC)c1 | 29.69%
6 | CC(=O)N1CCN(C(C)c2ccc(Br)cc2)CC1 (stereo not given) | 29.59%
7 | Cc1ccc(-c2cc(CN3CCCC(Cn4cncn4)C3)on2)cc1 (stereo not given) | 8.833%
8 | COc1nn(C)c2c1CCCN(C(=O)c1cc[nH]n1)C2 | 12.29%
9 | Cc1ccc(N2C[C@H]3CCN(Cc4ccncc4)C[C@H]3C2)nn1.O=C(O)C(F)(F)F | -19.26%
10 | CCS(=O)(=O)N1CCc2c(nc(C3CCCN3)nc2NC)C1.Cl (stereo not given) | -16.35%
11 | CN(C)C1COC2(CCN(Cc3ccncc3)CC2)C1 (stereo not given) | 9.126%
12 | CC(C)Oc1cccc(C(O)CNC(=O)NCc2cccs2)c1 (stereo not given) | 7.446%
13 | COc1cccc2c3c(c(=O)n(C)c12)CCC(C)(C)O3 | 52.61%
14 | Cn1cc(-c2cc(C(F)F)n3nc(CCC(=O)O)nc3n2)cn1 | -6.676%
15 | Cc1cccnc1NC(=O)CC1(Cn2cnnn2)CCCCC1 | 1.711%
16 | CN(C)c1ncccc1CNC(=O)CCNc1ncccn1 | 29.98%
17 | CCOc1ccc(NC(=O)NCCS(=O)(=O)CC)cc1C | 60.38%
18 | O=C(COCC1CC1)Nc1ncccc1O | -3.464%
19 | Cc1nn(C)cc1CN1CCCC1c1cccc(Nc2nccs2)n1 (stereo not given) | 56.13%
20 | CC(Nc1nc2c(cnn2C)c(=O)[nH]1)c1ccc(F)cc1 (stereo not given) | 46.54%
21 | O=C(Nc1cccs1)N1CC(c2nc(C3CC3)no2)C1 | 107.8%
22 | Cc1ccsc1CN(CCN(C)C)Cc1ccccn1 | 3.624%

Row | Compound | Percent Effect
23 | O=C(c1ncccn1)N1C[C@@H]2CC[C@H](Oc3cccc(F)c3)[C@@H]2C1 | 15.44%
24 | O=C(Cc1ccncc1)N(CCO)CCSc1ccc(Cl)cc1 | 12.99%
25 | CC(=O)c1ccc(N2CCN(C(=O)c3cc(C(C)C)nn3C)CC2)cc1 | 16.14%
26 | CCC1CN(CCCO)c2ccccc2O1 (stereo not given) | 66.97%
27 | CC(c1nc(C2CC2)no1)N1CCN(Cc2ccccc2)CC1 (stereo not given) | 2.279%
28 | Cc1[nH]ccc1C(=O)N(Cc1ccc(O)cc1)CC1CC1 | 103.8%
29 | COC(=O)[C@@H]1Cc2c[nH]c3cccc(c23)[C@H](CC(C)C)N1 | 105.3%
30 | CC(Oc1cc(Cl)cc(Cl)c1)C(=O)NCCOCC(N)=O (stereo not given) | -19.42%
31 | COc1cc2nc(NCc3ccc(C)nc3)nc(N)c2cc1OC | 50.73%
32 | Cc1ccc(CN2Cc3c(C(=O)N4CCN(C)CC4)nn(C)c3C2)s1.O=C(O)C(F)(F)F.O=C(O)C(F)(F)F.O=C(O)C(F)(F)F | -2.835%
33 | CCCc1cc(CNC2CCN(c3cc(C(C)C)nc(C)n3)CC2)on1 | -3.278%
34 | O=C(O)C(F)(F)F.O=C1[C@H]2CN(c3ncccn3)C[C@H]2CN1CCN1CCCC1 | 1.191%
35 | CCC1CCCCN1Cc1ncc(C(C)(C)C)o1 (stereo not given) | -71.87%
36 | O=C(c1nnn(-c2ccc(C(F)(F)F)cc2)n1)N1CCC(O)CC1 | 42.24%
37 | CCc1n[nH]c(C(=O)NCCn2nccc2C)c1C | -14.26%
38 | NCc1cnn(-c2ccccc2C(=O)NCc2ccccc2Cl)c1 | -1.327%
39 | CN(C)[C@@H]1CCN(C(=O)c2cccn2C)[C@H]1Cc1cnn(C)c1.O=C(O)C(F)(F)F | -22.73%
40 | CC(=O)N1CCN(Cc2ccc(OCc3nccn3C)cc2)CC1 | -16.77%
41 | CCC(C)N(C)C(=O)Nc1ccc(N2CCSCC2)cc1C (stereo not given) | 109%
42 | Cc1cc2nc(O)c(O)nc2cc1S(=O)(=O)NC1CC1 | 1.29%
43 | CC(O)c1cccc(Nc2nc(NCCO)c3ccccc3n2)c1 (stereo not given) | -13.85%
44 | CNc1nc2c(s1)C(c1cccc(F)c1F)CC(=O)N2 (stereo not given) | -9.045%

Row | Compound | Percent Effect
45 | Br.O=C(CN(C1=NCCCC1)c1ccccc1)c1ccccc1 | -16.62%
46 | O=C(CN(Cc1ccccc1)CC1CCOCC1)Nc1nccs1 | 42.61%
47 | CC1(c2ccccc2)CCCN(Cc2cncn2C2CC2)C1 (stereo not given) | -6.001%
48 | COC1COC2(CCN(Cc3ccc4ccccc4n3)CC2)C1.O=C(O)C(F)(F)F.O=C(O)C(F)(F)F (stereo not given) | 14.78%
49 | CCc1cc(=O)[nH]c(-n2nc(C3CC3)cc2NC(=O)C2CC2)n1 | 108.9%
50 | O=C(Nc1nc2c(s1)CN(C(=O)NCc1cccs1)CC2)C1CC1 | 25.74%
51 | Cc1cc(-c2cnc(NC3CCCC3)nc2-c2ccco2)on1 | 78.21%
52 | CC[C@H](N)C(=O)Nc1nn(CC(F)(F)F)c2cc(OC(C)C)ccc12 | 15.83%
53 | CCNCCOc1ccc(-c2cc(N)nc3[nH]ccc23)cc1 | 21.99%
54 | N#Cc1ccc(NC2CCN(c3ncccn3)CC2)cc1Cl | 33.47%
55 | CCc1ccc(CN2C[C@@H](c3nc(C)no3)C[C@H]3OCC[C@H]32)o1.O=C(O)C(F)(F)F | 28.15%
56 | Cc1nn(C)c2nc(N(C)CCN(C)C3CCCC3)sc12 | 37.55%
57 | CCC(CC)CN1CCN(CC(=O)Nc2ccc3nsnc3c2)CC1 | 23.66%
58 | Cc1ccc(NC2CCN(C(=O)Cc3cccs3)CC2)nn1 | -3.843%
59 | CC(C)c1noc(CN(Cc2ccc(F)cc2)C2CC2)n1 | -14.54%
60 | C[C@@H]1CN(C2CCN(Cc3nn(C)c4cccc(Cl)c34)CC2)C[C@H](C)O1 | -20.95%
61 | Cc1cc(C)nc(C2CCN(C(=O)c3cncnc3C)C2)n1 (stereo not given) | -38.99%
62 | CN(C)[C@H]1CCCCN(C(=O)c2cccc(N3CCS(=O)(=O)CC3)c2)C1 | -27.17%
63 | CCc1noc(CN(CCC2CCCCC2)CC(N)=O)n1 | 4.193%
64 | CC(C)(C)S(=O)(=O)c1ccc(N2CCC(n3cncn3)CC2)cn1 | -14.59%
65 | CN(Cc1noc(C(C)(C)C)n1)Cc1ccccc1N1CCCCC1 | 2.184%
